Source: PubChem (Center for Chemical Genomics, University of Michigan)
The sample as a whole holds a higher share of hits than the screen did.
Dicer inh: inhibitors of Dicer pre-microRNA processing, primary screen, biochemical, cat-ELCCA, chemiluminescence. Endoribonuclease Dicer (Homo sapiens), Q9UPY3. cat-ELCCA pre-miR-21 Dicer processing; active compounds read high. z-score at 25 µM. actives 6% (n = 47,000). AID 1347074, 2019; in the data active means z-score above about 3, passing the limit was not always enough;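 further: higher signal means more uncleaved substrate so more Dicer inhibition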
Large screens that a line does not name were inactive.

O=c1c2cn[nH]c2[nH]c(=S)n1-c1cccc(C(F)(F)F)c1	none
CC(C)OC(=O)c1cc2ccccc2c(=O)s1	none
O=C1NC(=S)S/C1=C\c1ccc([N+](=O)[O-])s1	none
COCc1nnc(NC(=O)c2ccco2)s1	none
Cn1c(-c2ccccc2)cnc1NCc1cc(Br)ccc1F	none
COC(=O)c1ccc(NC(=O)CSc2nc(SC)ns2)cc1	none
C=CCOc1ccc(C(=O)N(Cc2ccc(OC)c(OC)c2)C2CCS(=O)(=O)C2)cc1 (stereo not given)	none
O=C1CC(c2ccco2)CC2=C1C(c1cccnc1)n1c(nc3ccccc31)N2 (stereo not given)	none
Cc1ccc(C2CC(=O)C3=C(C2)Nc2ccccc2NC3c2ccncc2)cc1 (stereo not given)	none
COc1ccccc1Oc1ccc(NC(=O)c2cc3cc(Br)ccc3o2)cn1	none
O=S(=O)(NNC(=S)Nc1ccccc1F)c1ccc(Cl)cc1	none
Cc1sc2c(c1C)C(=O)/C(=C\N(C)C)S(=O)(=O)N2C	none
O=C(O)CCSc1n[nH]c(=O)[nH]c1=O	Dicer inh 4.8
CC(C)(C)c1cc2nc(C(F)(F)F)cc(N3CCN(C(=O)c4ccccc4)CC3)n2n1	none
Cc1cccc(N2C(=O)CSC2=S)c1	none
Cc1cc2n(n1)C(c1ccc(O)cc1)Nc1ccccc1-2 (stereo not given)	none
C/C(=N\OCC(=O)N=S(C)(=O)c1ccc(C)cc1)c1ccc(Cl)cc1 (stereo not given)	none
Cc1ccc(S(=O)(=O)n2ccc3cc(N)ccc32)cc1	Dicer inh 5.69
CCOC(=O)CN1C(=O)C(=O)c2ccccc21	Dicer inh 4.6
COc1ccccc1CC(=O)Nc1ccc2ccccc2n1	none
COC(=O)c1sccc1Oc1ccc(C(F)(F)F)cc1NC(=O)c1cnn(-c2ccccc2)c1C(F)(F)F	none
Cc1ccc(-c2cnc(-c3ccccc3)sc2=O)cc1	none
CCOc1nc2ccccc2nc1OCC	none
O=C(NC1CCCC1)c1ccc2noc(-c3ccc(Cl)cc3)c2c1	none
Cc1ccc(S(=O)(=O)Nc2ccc(N(C)C)cc2)cc1	Dicer inh 3.8
O=C(Nc1cc2ccccc2s1)NC1Cc2ccccc2C1	none
O=c1[nH]c2ccc(Nc3nc4ccccc4nc3NS(=O)(=O)c3ccc(Cl)cc3)cc2[nH]1	none
COCCOC(=O)C1=C(C)NC2=C(C(=O)CCC2)C1c1ccc(C(=O)OC)cc1 (stereo not given)	none
COc1ccc(O)c(C2=NN3C(C2)c2cccc(OC)c2OC3c2cccc(O)c2)c1 (stereo not given)	Dicer inh 5.1
COc1ccc2c(c1)C(C)CC(C)(C)N2C(=O)CSc1ncccn1 (stereo not given)	Dicer inh 4.23
Cc1nc2c(nc(C)n2-c2ccccc2)s1	none
O=[N+]([O-])c1ccsc1NCc1ccccc1	none
N#Cc1c(Cl)cccc1Oc1ccc(S(=O)(=O)NNc2c(Cl)cncc2Cl)cc1	none
CCOC(=O)c1nn(-c2ccc(C(C)(C)C)cc2)c(=N)c(C#N)c1C	none
Clc1ccccc1CN1CCN(C2CCCCC2)CC1	none
O=C(c1cnn2c1NC(c1ccc(F)cc1)CC2C(F)(F)F)N1CCCCC1 (stereo not given)	none
Cn1c(-c2ccc(F)cc2)cnc1NCc1ccc(Br)cc1	none
CC(C)(C)OC(=O)N/N=C\c1cccc2ccccc12	none
O=C(NC1CCCC1)NS(=O)(=O)c1ccccc1Cl	Dicer inh 3.22
CC1=C(C(=O)OC2CCCC2)C(c2ccc3c(c2)OCO3)C2=C(CC(c3ccccc3)CC2=O)N1 (stereo not given)	none
Cc1cccc(C)c1NC(=O)c1snnc1C	none
O=c1nc(Nc2ccccc2)nc(Nc2ccccc2)[nH]1	none
CCCc1cc(=O)oc2c1c(C)nn2-c1ccccc1	none
CC(C)S(=O)(=O)c1csc(NC(=O)Nc2ccc(Cl)cc2)c1	none
O=C(c1ccc(Cl)c(Cl)c1)c1cc2cc(Cl)ccc2o1	none
O=S(=O)(Nc1nc2ccccc2nc1NCc1ccccc1)c1ccc(Cl)cc1	Dicer inh 6.04
CC(=N)c1c(O)c2ccccc2n(C)c1=O	none
Cc1ccc(Cc2c(C)nc(N3CCCC3)[nH]c2=O)cc1	none
CCOC(=O)c1sc(=S)n(-c2ccc(Cl)cc2)c1C	none
CCNc1nc(SCc2ccc(F)cc2)nc2sc3c(c12)CCC(C)C3 (stereo not given)	none
COc1ccc(OC)c(C2Nc3ccc(C)cc3-c3cc(C)nn32)c1 (stereo not given)	none
O=C1C(c2cc(Cl)cc(Cl)c2)=C(O)c2ccccc21	none
Cc1ccc(F)cc1N1CC(C(=O)O)CC1=O (stereo not given)	none
CCCc1n(CC(O)COc2ccc(F)cc2)c2ccccc2[n+]1C (stereo not given)	Dicer inh 3.7
CCn1c(SC)nc2ccccc2c1=O	none
Cc1ccc(NC(=O)C2Sc3nnc(C)n3NC2c2ccc(Cl)cc2)c(Br)c1 (stereo not given)	none
CCc1nc(SCC(=O)c2ccc(O)c(O)c2)n[nH]1	none
O=C(O)c1ccccc1N1C(=O)C2C3c4ccccc4C(c4ccccc43)C2C1=O (stereo not given)	Dicer inh 4.6
CCc1nn2c(=O)c(NC(=O)c3ccc(C(C)(C)C)cc3)cnc2s1	none
CC12CN3CC(C)(CN(C1)C3c1ccc(O)c(O)c1)C2 (stereo not given)	Dicer inh 3.1
CCOc1cc(C2Nc3ccccc3NC3=C2C(=O)CC(c2ccccc2)C3)ccc1O (stereo not given)	none
CC(=NCc1c(C)c(C)c(C)c(C)c1C)c1ccccc1O	none
O=C(CCC(C(=O)O)N1C(=O)c2ccccc2C1=O)Nc1ccc2c(c1)COCO2 (stereo not given)	none
COc1cccc(CC2CC(c3ccccc3)=NO2)c1OCc1c(Cl)cccc1Cl (stereo not given)	none
CCOC(=O)CSc1nc2ccccc2[nH]1	none
O=C(O)C1=C(C(=O)Nc2ccccc2)SCCS1	none
COc1ccc(N2C(=O)CC(SCC(=O)Nc3ccc(Br)cc3)C2=O)cc1 (stereo not given)	none
COc1ccc(CN2CCN(Cc3cccc(OC)c3OC)CC2)cc1Br	none
COc1c(Cl)cc(Cl)c(OC)c1C(=O)NC(=O)Nc1c(Cl)cc([N+](=O)[O-])cc1Cl	none
COc1ccc(C#N)cc1Br	none
CCOc1cc(C2C(C(=O)OCCOC)=C(C)NC3=C2C(=O)CC(c2cccs2)C3)ccc1O (stereo not given)	Dicer inh 3.3
Cn1nccc1NC(=O)CC(C)(C)CC(=O)O	none
Clc1ccc(CNc2nc3ccccc3n2CCN2CCCCC2)cc1	Dicer inh 3.2
Cc1ccc(S(=O)(=O)N2CCN(S(=O)(=O)c3ccc4ccccc4c3)CC2)cc1	Dicer inh 3.4
CN(C)C(=O)c1ccc(Oc2cc(Cl)cc(Cl)c2)o1	none
O=S(=O)(c1ccc(Cl)cc1)N1CCSCC1	none
CCC(C)Nc1nc2c(c(=O)n(C)c(=O)n2C)n1CC(O)COc1ccccc1 (stereo not given)	none
ON/C=N/c1nc2c(s1)CCc1ccccc1-2	none
COc1ccc(OC2C(=O)N(Cc3ccc4c(c3)OCO4)C2c2ccc3c(c2)OCO3)cc1 (stereo not given)	none
Cc1cc(NC(=O)C2Sc3nnc(C)n3NC2c2ccc(Cl)cc2)ccc1Br (stereo not given)	Dicer inh 3.72
CCOC(=O)C(/C=N/Nc1ccccc1)C(=O)OCC	none
O=C(COc1ccc2c(=O)c(-c3ccccc3Cl)coc2c1)OCc1ccccc1	none
